Bioassay records deposited in PubChem by National Center for Advancing Translational Sciences (NCATS).
Most compounds without a hit are left out; they make up all but 7.1% or so of the library.
ATXN2 expr inh = Primary qHTS for Inhibitors of ATXN expression | Potency, µM (doses to about 57 µM), for inactives: at the top dose activity change, negative = inhibition, most hits filed as inhibitors | HEK-293 ATXN2-luciferase reporter, luminescence, 24 h | 360,000 compounds, 0.72% hits; also: potency is read from the fitted curve at half-maximal effect; % is scaled to controls: 0 for no effect and ±100 for the full control effect; nearly all actives have a fitted effect of over 55% in size
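qHTS (up to 57 uM final) was run with 24 h compound exposure of reporter cells at 37 °C. Each well was multiplexed: SteadyGlo luminescence measured ATXN2-luciferase expression after a fluorogenic Gly-Phe-AFC viability readout (25 uM final).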
ATXN viability = Viability Counterscreen for Primary qHTS for Inhibitors of ATXN expression. AID 651635, 2014. Potency, µM (top dose mostly 56.7 µM), actives largely listed as cytotoxic. S2 cells (HEK-293 line with an ATXN2-luciferase reporter) viability, CellTiter-Fluor protease fluorescence, 24 h. 400,000 compounds, 0.49% hits; also: potency is read from the fitted curve at half-maximal effect; nearly all actives have a fitted effect of over 40% in size
MCF10A rerep = A quantitative high throughput screen for small molecules that induce DNA re-replication in MCF 10a normal breast cells | Potency, µM (highest dose often 46.1 µM), for the others: at the highest dose activity, positive = re-replication, usual class: activators | MCF 10A DNA re-replication, Hoechst nuclear intensity, 48 h | 350,000 compounds, 2.9% hits | AID 624296, 2012; also: potency is read from the fitted curve at half-maximal effect; % of control where 0% means no effect; nearly all actives have a fitted effect of over 50% in size
IL1B secr inh = qHTS for Inhibitors of Inflammasome Signaling: IL-1-beta AlphaLISA Primary Screen; THP-1 LPS/ATP IL-1B secretion, AlphaLISA, 16 h; active compounds read low; activity change, % at 57.5 µM; 360,000 compounds, 4.7% hits; AID 743279, 2014; in the data active = activity change below about -50%; inconclusive = mostly about -30% to -49%; also: % is scaled to controls: 0 for no effect and ±100 for the full control effect
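THP-1 cells pretreated 1 hr with compounds (up to 57.5 uM final), then stimulated with LPS (250 ng/mL final) plus ATP (1.25 mM final); secreted IL-1B measured by AlphaLISA after 16 hr, decreased signal indicating inhibition.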
PINK1 expr mod = A Quantitative High throughput Screen to Identify Chemical Modulators of PINK1 Expression; PINK1 immunofluorescence, high-content cytometry, 24 h; Potency, µM (series often up to 76.6 µM), without a hit: at the top dose activation (PINK1 increase), actives largely listed as activators; 410,000 compounds, 0.2% hits; AID 624263, 2012; active = well fitted activation curve with a large enough effect; inconclusive = small, poorly fitted or top-dose-only effect; cell line not stated here; also: potency is read from the fitted curve at half-maximal effect; % of control where 0% means no effect; nearly all actives have a fitted effect of over 65% in size
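Cells are seeded, rested 12 hours, then given compound at five concentrations or DMSO for 24 hours. After fixation, blocking and antibody staining, PINK1 amount and mitochondrial localization are scored; CCCP serves as control.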
SW480 rereplic = A quantitative high throughput screen for small molecules that induce DNA re-replication in SW480 colon adenocarcinoma cells; SW480 DNA re-replication, Hoechst DNA content imaging, 48 h; Potency, µM (doses to about 46.1 µM), without a hit: at the highest dose re-replication activation, usual class: activators; 340,000 compounds, 1.8% hits; also: potency is read from the fitted curve at half-maximal effect; % of control where 0% means no effect; nearly all actives have a fitted effect of over 55% in size
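Treated cells incubate 48 hr (37 C, 5% CO2), are stained 40 min with Hoechst, and nuclear fluorescence is enumerated; a rise in nuclei with high DNA signal marks re-replication.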
Numbers without * were called inactive; i = inactive; ? = inconclusive; . = not tested or not shown; [ ] = remark or other dose. Unless noted, calls follow the shape of the dose curve; as a rule, active = well fitted curve in the direction sought with a large enough effect; inconclusive = small, poorly fitted or top-dose-only effect, or another doubt; inactive = no such curve, though single readings can be large; an effect the other way counts as inactive or inconclusive.

SMILES	ATXN2 expr inh	ATXN viability	MCF10A rerep	IL1B secr inh	PINK1 expr mod	SW480 rereplic
O=C(Nc1cc(S(=O)(=O)N2CCOCC2)ccc1N1CCOCC1)c1cc2c(s1)CCC2	-10%	i	-1%	-57*	0%	-3%
CN(CC(=O)Nc1nc2ccc(F)cc2s1)S(=O)(=O)c1ccc(Cl)cc1	2%	i	-2%	-58*	-6%[38.3 µM]	-2%
NC(=O)c1nsc(C(=O)N(CC(=O)NC2CCCCC2)c2ccc(Cl)cc2)c1N	20%	i	?	3	5%	-2%
COc1ccccc1N=Nc1ccc(O)c2ncccc12	.	16µM*	18%	20	11%	10%
CC12CCC(O)CC1=CCC1C2CCC2(C)C3=NN=CC3CC12 (configuration not stated)	-19%	i	18µM*	54	-1%	?
O=C1NC(=O)C(=Cc2ccccc2[N+](=O)[O-])S1	-37%	i	21µM*	?	-3%	?
CN(C)c1ccc(C=c2c3cc(O)ccc3n3c2cc(-c2ccccc2)[n+]3C)cc1	2%	i	0%	-105*	-2%	15%
COc1ccc(CC(=O)N2CCc3cc(OC)c(OC)cc3C2COc2cc(C)cc(C)c2)cc1OC (configuration not stated)	0%	i	.	.	-3%	.
CCOC(=O)c1ccccc1NC(=O)c1cc(S(=O)(=O)N2CCOCC2)ccc1F	3%	i	1%	-54*	0%	-2%
CSc1ccc(CN(C)C(=O)CNC(=O)CNS(=O)(=O)c2ccc(C)c(C)c2)cc1	-13%	i	4%	14	1%	-22%
N=c1oc2ccc3ccccc3c2cc1C(N)=S	.	i	12µM*	6	-2%	?
CCC(C)(C)c1ccc(Oc2cccc(C(=O)O)c2)cc1	61%	i	?	22	0%	-4%
CC1(C)[C@@H](O)CC[C@]2(C)C3C(O)C=C4[C@H]5C[C@@](C)(CO)CC[C@]5(C)CC[C@]4(C)[C@]3(C)CC[C@@H]12 (some centres not stated)	7%	i	13µM*	16	0%	-4%
CC1CCCCN1C(=O)CSc1nc(C2CC2)nc2ccccc12 (configuration not stated)	-32%	i	?	-77*	1%	?
Cc1c(Cc2ccccc2)c(NCCN(C)C)n2c(nc3ccccc32)c1C#N	-30%	i	23µM*	-71*	-1%	29µM*
CC1CC(C)C(=O)C(C(CC2CC(=O)NC(=O)C2)OC(=O)CC(=O)c2ccccc2)C1 (configuration not stated)	3.5µM*	?	?	3	-4%	11%
Cc1csc(N/N=C/c2ccc([N+](=O)[O-])cc2)n1	33%	i	1%	-10	3%	1%
O=C(COC(=O)CC1CC2CCC1C2)Nc1cc([N+](=O)[O-])ccc1F (configuration not stated)	-1%	i	-2%	-54*	-1%	?
O=C(O)C1CCCCC1C(=O)NCCc1ccc(Cl)cc1 (configuration not stated)	2%	i	-16%	-63*	-1%	-3%
O=C(Nc1ccc(Nc2ccccc2)cc1)c1ccc(Cl)c([N+](=O)[O-])c1	.	?	25%	-11	1%	-1%
COc1ccc(-c2nn(-c3ccccc3)cc2/C=C(\CC(=O)O)c2nc3ccccc3s2)cc1OC	14%	.	18µM*	7	-1%	2%
Cc1c(C(=O)N(C)Cc2cccc(F)c2)oc2c(Cl)cccc12	3%	i	?	-8	1%	?
CCN(c1ccccc1)c1ccc2cc(S(=O)(=O)N3CCCC3)ccc2n1	3%	i	.	.	0%	.
CC(C=CC1=C(C)CCCC1(C)C)=CC=CC(C)=CC(=O)Nc1ccc(O)cc1	50µM*	.	.	.	.	.
CCOC(=O)c1c(C)oc2c1c1c(c3ccccc32)OCN(Cc2cccnc2)C1	126%	i	18%	-13	3%	-3%
SMILES	ATXN2 expr inh	ATXN viability	MCF10A rerep	IL1B secr inh	PINK1 expr mod	SW480 rereplic
Cc1cc(C)c2c(ccc3ccccc32)n1	-6%	?	2%	1	1%	-5%
O=C(NCCNC(=O)c1ccc(-c2ccc(Cl)c(Cl)c2)o1)c1cnccn1	-19%	?	9%	-74*	-2%	-5%
CCN(CC)C(=O)Oc1ccc2oc(=O)cc(-c3cc4cccc(OC)c4o3)c2c1	-5%	i	?	-65*	1%	-3%
CC[n+]1ccccc1/C=C1\Sc2ccc(C)cc2N1C	4µM*	?	?	-77*	16µM*	-2%
Nc1[nH]c(C(=O)c2ccccc2)c(-c2ccc(Br)cc2)c1C(=O)NCCc1c[nH]c2ccccc12	?	22µM*	.	?	4%	.
CC(=O)OC(C)OC(=O)C(C)c1ccc(-c2ccccc2)c(F)c1 (configuration not stated)	11%	i	.	.	.	.
COc1ccc(-c2nc(NC(=O)c3[nH]c(C)c(C(C)=O)c3C)sc2C)cc1	-9%	i	?	-82*	2%	27%
OCc1ccccc1O[C@@H]1O[C@H](CO)[C@H](O)[C@H](O)[C@H]1O	-1%	.	.	.	.	.
COc1cc(CNCc2cccs2)ccc1OCc1cccs1	13%	i	5%	-84*	.	-3%
CC(=O)Nc1ccc2c(c1)-c1ccc(F)cc1C2	-19%	i	-6%	15	2%	-3%
Cc1cccc(CCNC(=O)c2ccc(CSCc3cccc(Cl)c3)o2)c1	-14%	i	.	.	2%	.
COc1cc(OC)c(OC)cc1/C=C/c1ccnc2ccccc12	-26%	i	?	-14	?	?
O=C(C[n+]1ccccc1)Nc1ccccc1C(=O)O	.	i	?	15	-1%	-4%
C=CCOCCN(C)C1=NS(=O)(=O)c2cc([N+](=O)[O-])ccc21	-36%	i	?	?	7%	9.2µM*
CCOc1ccc(CC(=O)NCCc2sc3nc(-c4ccc(F)cc4)nn3c2C)cc1	.	.	.	.	2%	.
Cc1nc2ccc(S(=O)(=O)N(CC(=O)Nc3ccc(F)cc3F)Cc3ccccc3)cc2s1	4%	i	.	.	-1%	.
COc1cc(CNCc2cccs2)ccc1OCc1ccccc1	0%	?	-10%	-22	.	7%
COc1ccc(O)c(/C=N/NC(=O)c2cccc(N3CCCC3=O)c2)c1	?	i	3%	126	14%	?
COC(=O)c1nc2nc(C)cc(C(F)(F)F)n2n1	0%	i	11%	0	-1%	-25%
Cc1ccc2nc(SC(C)C(=O)Nc3cccc([N+](=O)[O-])c3)[nH]c2c1 (configuration not stated)	-25%	i	3%	-73*	?	-6%
